Screening data from PubChem.
Rin1 Abl inh – inhibitors of human Rin1-Abl protein interaction. P00519+Q13671. TR-FRET Rin1/Abl binding, biochemical. inhibition, % at 7.35 µM. actives 0.4% (n = 360,000); in the data active means inhibition above about 5%, passing the limit was not always enough
IDE cell activ – activators of human insulin-degrading enzyme in cells. P14735. HEK cells, FAbeta-B cleavage, fluorescence polarization; 0% vehicle, 100% cell-free pure enzyme wells. activation, % at 5.96 µM. actives 0.073% (n = 340,000);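 active means activation above the mean of all tested compounds plus 3 SD, set per screening campaign, cut at about 17% in these data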
IDE inh – inhibits human insulin-degrading enzyme in HEK cells | P14735 | FAbetaB cleavage, fluorescence polarization | inhibition, % at 5.59 µM | actives 0.41% (n = 320,000) | AID 434962;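 active means percent inhibition above the average of all tested compounds plus 3 SD, set per screening campaign, cut at about 16% in these data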;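 further: IDE supplied by intact live HEK cells; FP after avidin binding of uncleaved biotin substrate so inhibition keeps polarization high; 0% = DMSO wells and 100% = 60 µM reference IDE inhibitor Ii1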
Calb FLC – affects C. albicans growth with fluconazole | C. albicans CaCi-2 (fluconazole-resistant clinical isolate) + fluconazole, Alamar Blue growth, 48 h | growth inhibition, % (test concentration not listed) | actives 0.57% (n = 300,000) | AID 1979;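 active means growth inhibition above about 58% in most replicates, limit read from the data, passing the limit was not always enough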;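 further: all wells also contain fluconazole at 8 µg/ml as a sub-toxic cotreatment; 0% = median of DMSO wells and 100% = median of geldanamycin control wells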
Rpn11 block – Rpn11 (human) deubiquitinase inhibition; human 26S proteasome, Ub4-pepOG fluorescence polarization; 20S core pre-blocked with epoxomicin; inhibition, % at 20 µM; actives 0.59% (n = 360,000); AID 588493;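 active means inhibition at 20 µM, scaled to each plate's controls, above about 33%, limit read from the data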
TPT1 inhibitor – C. albicans TPT1 enzyme inhibition. recombinant caTPT1, FP RNA substrate dephosphorylation. inhibition, % at 5 µM. actives 0.81% (n = 300,000). AID 1962;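 active means inhibition above the mean of all tested compounds plus 3 SD, set per screening campaign, cut at about 24% in these data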;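 further: plate controls were DMSO alone for no effect and ferristatin control at 100 nM for full effect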
* hit, by the source's call; ! = not confirmed by another sample. In the library only some 2.3% were active in any assay of this set; here they are far more common.

What do the screens show for `COc1cc(CNc2ccc(N3CCCC3)cc2)cc(Cl)c1OC`?
Rin1 Abl inh: -3; IDE cell activ: 3; IDE inh: -2; Calb FLC: 87*; Rpn11 block: 10; TPT1 inhibitor: 5

Results for Cc1cc(OCC(=O)NNC(=S)NC(=O)c2cccs2)ccc1Cl ?
Rin1 Abl inh: 1; IDE cell activ: 6; Calb FLC: 104*; Rpn11 block: 4

What do the screens show for `Cc1cc(Cl)n2c(nc3ccccc32)c1C#N`?
Rin1 Abl inh: -4; IDE cell activ: -1; Calb FLC: 94*; Rpn11 block: -5

How did Cc1ccc(S(=O)(=O)/N=C2/NC(=O)/C(=C/c3cccnc3)S2)cc1 do in these assays?
Rin1 Abl inh: -4; IDE cell activ: 2; IDE inh: 1; Calb FLC: -6; Rpn11 block: 2; TPT1 inhibitor: 0

How did CCCCCCCCCCCCCCCC[n+]1ccccc1 do in these assays?
Rin1 Abl inh: -1; IDE cell activ: 7; Rpn11 block: 81*

What do the screens show for `Cc1ccc(/C=C/C(=O)c2ccccc(=O)c2O)cc1C`?
Rin1 Abl inh: 5; IDE cell activ: 6; IDE inh: -1; Calb FLC: 99*; Rpn11 block: 31; TPT1 inhibitor: 4

Results for COCCN(C(=O)c1ccccc1F)c1nnc(-c2ccc(OC)cc2)s1 ?
Rin1 Abl inh: 0; IDE cell activ: 3; IDE inh: 4; Calb FLC: -12; Rpn11 block: 2; TPT1 inhibitor: -2

How did CCc1ccc2c(c1)/C(=C/C(=O)c1cccs1)C(=O)N2 do in these assays?
Rin1 Abl inh: 3; IDE cell activ: -5; IDE inh: 7; Calb FLC: 98*; Rpn11 block: 8; TPT1 inhibitor: 1

Results for CCN1/C(=C/c2ccc3cc(C)ccc3[n+]2CC)Sc2cc(C)ccc21 ?
Rin1 Abl inh: -21; IDE cell activ: -76

Results for COc1ccc(S(=O)(=O)NCC(c2ccc3c(c2)OCO3)N2CCN(c3ccccc3)CC2)cc1 (configuration not stated) ?
Rin1 Abl inh: -2; IDE cell activ: -2; IDE inh: 7; Calb FLC: -4; Rpn11 block: 5; TPT1 inhibitor: 3

Results for Cc1ccc(OCCN2C(=O)S/C(=C\c3ccc(C)o3)C2=O)cc1 ?
Rin1 Abl inh: 1; IDE cell activ: -7; IDE inh: 2; Calb FLC: -3; Rpn11 block: 37; TPT1 inhibitor: 12

Results for Cc1ccc(C(=O)NCCCNC(=O)COc2ccc(Cl)cc2)cn1 ?
Rin1 Abl inh: 0; IDE cell activ: 5; IDE inh: -6; Calb FLC: -3; Rpn11 block: -2; TPT1 inhibitor: -3

Results for CSc1nc(N)n2nccc2n1 ?
Rin1 Abl inh: 0; Rpn11 block: -7

Results for Cc1nnc(NC(=O)c2sc3nc(-c4cccs4)cc(C(F)(F)F)c3c2N)s1 ?
Rin1 Abl inh: 0; IDE cell activ: -27; IDE inh: 19*; Calb FLC: 21; TPT1 inhibitor: 47*

Results for O=C(O)c1cc(-c2ccco2)nc2ccc(Br)cc12 ?
Rin1 Abl inh: 0; IDE cell activ: 3; IDE inh: -2; Calb FLC: 13; Rpn11 block: 63*!; TPT1 inhibitor: -12

How did O=[N+]([O-])c1ccc(O)c2cccnc12 do in these assays?
Rin1 Abl inh: -11; IDE cell activ: 1; IDE inh: 0; Calb FLC: 22; Rpn11 block: 2; TPT1 inhibitor: -30

How did O=C(NNC1=C(C(=O)C(F)(F)F)CCC1)c1cccc(Cl)c1 do in these assays?
Rin1 Abl inh: 1; IDE cell activ: 2; IDE inh: -4; Calb FLC: 101*; Rpn11 block: -12; TPT1 inhibitor: -2

How did CC(=O)Nc1nc(=O)c2ccccc2s1 do in these assays?
Rin1 Abl inh: 1; IDE cell activ: -1; IDE inh: -2; Calb FLC: 42; Rpn11 block: -8; TPT1 inhibitor: 1

Results for C=CCN1C(=O)/C(=C/c2ccc(OCC(=O)O)cc2)S/C1=N/c1nccs1 ?
Rin1 Abl inh: -1; IDE cell activ: -1; IDE inh: 2; Calb FLC: inconclusive; Rpn11 block: 5; TPT1 inhibitor: 1

Results for Cn1c(SCC(=O)NCC2CCCO2)ncc(C(=O)Nc2ccc(F)cc2)c1=O (configuration not stated) ?
Rin1 Abl inh: 1; IDE cell activ: -3; IDE inh: -4; Calb FLC: 3; Rpn11 block: 29; TPT1 inhibitor: 4

Results for C[C@H](CO)N1C[C@H](C)[C@@H](CN(C)CC2CCCCC2)Oc2c(NS(=O)(=O)c3ccc(F)cc3)cccc2C1=O ?
Rin1 Abl inh: 4; IDE cell activ: 0; IDE inh: 4; Rpn11 block: -1

What do the screens show for `CCOC(=O)[C@@H]1[C@H]2COc3ccc(Br)cc3[C@@H]2N2C(=O)N(c3ccc(C)cc3)C(=O)[C@@]12C`?
Rin1 Abl inh: 4; IDE cell activ: 4; IDE inh: -2; Rpn11 block: -4

What do the screens show for `CN(C)S(=O)(=O)Oc1cccc(C(=O)Nc2cccc(Cl)c2)c1`?
Rin1 Abl inh: 1; IDE cell activ: 0; IDE inh: 2; Calb FLC: 108*; Rpn11 block: 1; TPT1 inhibitor: -5

How did CC1CC(C)CN(CCCNC(=O)CCC(=O)N2CC(C)Oc3ccccc32)C1 (configuration not stated) do in these assays?
Rin1 Abl inh: 1; IDE cell activ: 7; IDE inh: -2; Calb FLC: 18; Rpn11 block: -1; TPT1 inhibitor: -3

How did Nc1ccc2c(c1)C(=O)c1ccccc1-2 do in these assays?
Rin1 Abl inh: -12; IDE cell activ: -4; IDE inh: 5; Calb FLC: 2; Rpn11 block: -2; TPT1 inhibitor: -3

What do the screens show for `Cc1ccc(N/C=C(\C#N)S(=O)(=O)c2ccccc2)cc1`?
Rin1 Abl inh: 2; IDE cell activ: 18*; IDE inh: 3; Calb FLC: -3; Rpn11 block: 2; TPT1 inhibitor: -1

Results for CC(C)C[C@@H](CN1CCC[C@@H]1CN1C(=S)NC[C@@H]1Cc1ccc(O)cc1)N1C[C@H](Cc2ccc(O)cc2)N(CCc2ccccc2)C1=S ?
Rin1 Abl inh: 8; Rpn11 block: -2
